Bioassay records as filed in PubChem.
GRIN3A LBD mod = binders of NR3A ligand-binding domain, primary screen, biophysical, differential scanning fluorimetry, uHTS | Glutamate receptor ionotropic, NMDA 3A (GRIN3A) ligand-binding domain | NR3A LBD differential scanning fluorimetry, Tm shift; 0% = protein alone, 100% = glycine-bound protein | Tm shift relative to glycine control, % at 25 µM | actives 2.5% (n = 340,000);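 active = melting temperature shift of at least 10% of the positive control shift, at one fixed dose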
ADAM17 inh = ADAM17 inhibitors, primary screen, biochemical, QFRET; recombinant ADAM17, EDANS/DABCYL FRET peptide cleavage; inhibition, % at 6.95 µM; actives 0.83% (n = 370,000); AID 720648, 2013;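 active = inhibition above the mean of compounds lying between control limits plus 3 SD, set per campaign, cut at about 8.5% in these data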
ADAM10 inh = human ADAM10 inhibitors, primary screen, biochemical, QFRET, HTS; AID 720582, 2013; actives 0.62% (n = 370,000); recombinant ADAM10, EDANS/DABCYL FRET peptide cleavage, 3 h; inhibition, % at 7 µM; Disintegrin and metalloproteinase domain-containing protein 10 (Homo sapiens), O14672;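 active = inhibition above a per-campaign cutoff equal to the mean of compounds falling between control-based bounds plus 3 SD, cut at about 20% in these data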
Target sequence (O14672 214-748 limits assumed): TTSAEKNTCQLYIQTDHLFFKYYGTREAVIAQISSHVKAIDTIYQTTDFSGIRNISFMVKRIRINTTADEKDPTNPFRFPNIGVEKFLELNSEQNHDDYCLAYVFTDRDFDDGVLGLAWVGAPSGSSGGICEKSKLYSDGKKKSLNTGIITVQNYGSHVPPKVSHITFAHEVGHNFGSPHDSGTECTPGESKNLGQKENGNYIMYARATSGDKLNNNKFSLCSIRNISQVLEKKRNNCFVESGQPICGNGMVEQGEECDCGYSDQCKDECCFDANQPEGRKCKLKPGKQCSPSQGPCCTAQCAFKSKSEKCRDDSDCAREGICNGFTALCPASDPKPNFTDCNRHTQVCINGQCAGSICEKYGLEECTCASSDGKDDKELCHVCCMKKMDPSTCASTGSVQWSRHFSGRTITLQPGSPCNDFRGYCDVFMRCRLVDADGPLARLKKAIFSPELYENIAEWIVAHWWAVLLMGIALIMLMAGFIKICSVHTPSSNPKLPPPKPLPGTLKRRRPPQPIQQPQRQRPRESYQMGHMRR
rCAG RNA binder = binders of r(CAG) RNA repeats, primary screen, biochemical, fluorescence | r(CAG) RNA repeat, TO-PRO-1 dye displacement fluorescence | AID 651821, 2012 | actives 1.3% (n = 370,000) | inhibition, % at 3 µM;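 active = inhibition above the plate cutoff, the mean of all test compounds on that plate plus 3 SD, cut at about 35% in these data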;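 note: higher means more dye released from RNA so lower well fluorescence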
AHR activator = AHR activators, primary screen, cell-based, luminescence, luciferase reporter, human; Aryl hydrocarbon receptor (Homo sapiens), P35869; AHR-responsive luciferase reporter cells; activation, % at 5 µM; actives 2.5% (n = 320,000); AID 2796, 2010; in the data active = activation above about 47%
KLK7 zymogen act = proKLK7 zymogen activators, primary screen, biochemical, fluorescence intensity. Kallikrein-7 (Homo sapiens), P49862. purified proKLK7, EDANS-DABCYL substrate fluorescence; 100% is mature enzyme control, 0% vehicle. activation, % at 7 µM. actives 0.9% (n = 370,000);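 active = activation above the mean of all tested compounds plus 3 SD, computed per campaign excluding outliers beyond control limits, cut at about 13% in these data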
Each line names hits and unclear results; the compound was inactive in the other large screens. Most compounds without a hit are left out; they make up all but 7% or so of the library.

Cc1cc(C)nc(/N=C(\N)Nc2ccc([N+](=O)[O-])cc2)n1	none
CCOc1ccc(-n2c(N)c(-c3nc4ccccc4[nH]3)sc2=S)cc1	AHR activator 72.0
Cc1cc(C)c2nc3sc(=Cc4ccc(-c5ccccc5C(=O)O)o4)c(=O)n3c2c1	none (no result: GRIN3A LBD mod, AHR activator)
O=S(=O)(NCC[C@@H]1CC[C@H](NS(=O)(=O)c2cccc(F)c2)[C@@H](CO)O1)c1cccc(F)c1	none (no result: GRIN3A LBD mod, AHR activator)
CCSc1ncc(/C=N/Nc2ccc(Cl)cc2)n1C	AHR activator 103.4
Cc1nn(-c2ccccc2)c(C)c1/C=N/NC(=O)CSc1nnc(SCc2cccc3ccccc23)s1	GRIN3A LBD mod 16
N#CC1=C(N)NC(SCc2ccc(Cl)cc2)=C(C#N)C12CCCCC2	none
Cc1c(C(=O)N/N=C/c2cccc(O)c2)nnn1-c1nonc1N	GRIN3A LBD mod 12
CC1=CC(C)C(COC(=O)CN2CCCCC2)C(C)C1 (configuration not stated)	GRIN3A LBD mod 11
N#C/C(=C\c1ccc(OC(=O)c2ccc(Cl)s2)cc1)c1nc2ccccc2[nH]1	AHR activator 49
Cc1n[nH]c(C)c1S(=O)(=O)NCCc1cccc(F)c1	none (no result: GRIN3A LBD mod, AHR activator)
O=C(N/N=C/c1cn[nH]c1-c1ccccc1)c1ccco1	AHR activator 65.4
C/C(C=NNC(=O)CSc1nnc(-c2ccc(Cl)cc2)n1-c1ccc(C)cc1)=C\c1ccccc1	none (no result: GRIN3A LBD mod, AHR activator)
COc1ccccc1Nc1nc(-c2sc(NC(=O)CC(C)C)nc2C)cs1	AHR activator 71
CCNC(=S)N/N=C/c1cc(Br)cc(Br)c1OC	AHR activator 62.9
O=C(Nc1nccs1)c1ccc2nccnc2c1	AHR activator 53.1
CCN(CC)c1ccc(-c2sc(Nc3ccccc3)n[n+]2-c2ccc(F)cc2)cc1	AHR activator 63.3
CC(=O)Oc1oc(-c2ccccc2)nc1C=Nc1ccc(N(C)C)cc1	none
CCOc1ccc(C(=O)Nc2cc(C)on2)cc1	none
Cc1cc(NC(=O)c2cc3cccc([N+](=O)[O-])c3[nH]2)ccc1F	GRIN3A LBD mod 29, AHR activator 65
CCn1cc2nc(SCC(=O)Nc3ccc(OC)c(OC)c3)n(Cc3ccc(OC)cc3)c(=O)c2n1	GRIN3A LBD mod 14
O=C(c1cc2cc(F)ccc2[nH]1)N1CCN(C(=O)c2ccco2)CC1	AHR activator 54
COc1ccc(/C=C(\CC(=O)O)c2nc3ccccc3s2)cc1O	none
CN1CCN(c2nc(-c3ccccc3O)nc3ccccc23)CC1	none (no result: GRIN3A LBD mod)
CCC(=O)Nc1cccc(-c2cn3cccc(C)c3n2)c1	GRIN3A LBD mod 15
Cc1nn(-c2ccc(Cl)cc2)c2[nH]c(CCl)cc(=O)c12	none
Cc1nn(-c2ccc(C(=O)O)cc2)c(=O)c2ccccc12	none
CCC(=O)Nc1ccc(/C(C)=N\NC(=O)c2ccc(C)s2)cc1	GRIN3A LBD mod 22, AHR activator 54
CCC(=O)Nc1ccc(C(=O)N/N=C/c2cc(Br)c(OC)cc2OC)cc1	GRIN3A LBD mod 23.7
COc1ccccc1CN(C)CC(=O)Nc1cccc(S(=O)(=O)N2CCCCC2)c1	none (no result: AHR activator)
COc1cccc(S(=O)(=O)NCc2ccc(C(=O)Nc3ccc(Cl)c(Cl)c3)cc2)c1	GRIN3A LBD mod 25
[O-]/C(=C(\C(=S)Nc1ccccc1F)[n+]1ccccc1)c1ccc(-c2ccccc2)cc1	AHR activator 60
CCOC(=O)c1[nH]ncc1CN1CCc2ccc(NC(=O)C3CCCO3)cc2C1 (configuration not stated)	none
C/C(=N\Nc1ccccn1)c1ccc(Br)s1	AHR activator 70
O=c1c2c(-c3cccs3)csc2ncn1-c1ccc(Br)cc1	AHR activator 65
NNC(=O)c1ccc(COc2ccc3ccccc3c2)o1	AHR activator 80
